PubChem BioAssay (EPA / NIEHS)
Active and inactive are the calls of the source. The calls were made as follows: active = hit-call score of the fitted dose curve at least 0.9, where 1 is the maximum; inactive = score below 0.9.

read-out: Glutamate-cysteine ligase regulatory (GCLM), GCLM (gene 2730); test: LTEA_HepaRG_GCLM: Life Technologies and Expression Analysis (LTEA) Assay for Glutamate-cysteine ligase regulatory (GCLM) using HepaRG (AID 2283500); settings: mRNA level, 48 h; actives raise or lower the signal
Summary of the method: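 Human liver HepaRG cultures receive test chemicals for 48 hours at up to 100 uM in 0.5% DMSO. GCLM expression is measured by qRT-PCR and analysed for increases or decreases against vehicle.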

Structure (SMILES)	outcome	AC50
COCC(C)N(C(=O)CCl)c1c(C)csc1C (stereo not drawn)	inactive	
COC(=O)c1c(C(F)F)nc(C(F)(F)F)c(C2=NCCS2)c1CC(C)C	inactive	
Cn1c(-c2ccccc2)cc(-c2ccccc2)[n+]1C	inactive	
COC(=O)NS(=O)(=O)c1ccc(N)cc1	inactive	
CC(C)Nc1nc(Cl)nc(NC(C)C)n1	inactive	
COC(=O)NC(=S)Nc1ccccc1NC(=S)NC(=O)OC	inactive	
Clc1cccc(C(Cl)(Cl)Cl)n1	inactive	
COP(=S)(OC)Oc1ccc([N+](=O)[O-])c(C)c1	inactive	
CCOP(=S)(OCC)Oc1nc(Cl)n(C(C)C)n1	inactive	
COc1cc(Cl)c(OC)cc1Cl	inactive	
CCCCC(O)(Cn1cncn1)c1ccc(Cl)cc1Cl (stereo not drawn)	inactive	
CNC(=O)N(C)c1nnc(C(C)(C)C)s1	inactive	
O=C(Nc1ccccc1-c1ccc(Cl)cc1)c1cccnc1Cl	inactive	
CCNC(=O)NC(=O)C(C#N)=NOC	inactive	
CCN(CC)C(=O)C(C)Oc1cccc2ccccc12 (stereo not drawn)	inactive	
CC1(C)CON(Cc2ccccc2Cl)C1=O	inactive	
CCOc1nc(C(Cl)(Cl)Cl)ns1		1.14 µM (active)
CN=C=S	inactive	
C=C(C)CN(CC)c1c([N+](=O)[O-])cc(C(F)(F)F)cc1[N+](=O)[O-]	inactive	
Nc1c(Cl)c(Cl)nc(C(=O)O)c1Cl	inactive	
CC1(C)C(C=C(Cl)Cl)C1C(=O)OC(C#N)c1cccc(Oc2ccccc2)c1 (stereo not drawn)	inactive	
Cc1cnc(C2=NC(C)(C(C)C)C(=O)N2)c(C(=O)O)c1 (stereo not drawn)	inactive	
CSC(=O)c1c(C(F)F)nc(C(F)(F)F)c(C(=O)SC)c1CC(C)C	inactive	
